Results as given in PubChem BioAssay.
Results filed as inconclusive are left out. The source made the active and inactive calls. Cut-off not given; nearly all actives show AC50 up to about 23 µM.

assay: growth inhibition of DIPG glioma cells, dose response, cell-based, SU-DIPG-XIII, MIPE5.0, CellTiter-Glo, qHTS (AID 1347064); conditions: SU-DIPG-XIII viability, CellTiter-Glo ATP luminescence;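 on AC50: cells exposed to compound for 48 hours before the viability read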

Row | Compound | outcome | AC50
1 | CONC(=O)Nc1ccc(-c2sc3c(c2CN(C)C)c(=O)n(-c2ccc(OC)nn2)c(=O)n3Cc2c(F)cccc2F)cc1 | inactive | –
2 | Cc1c(C(=O)Nc2ccc(Oc3ccnc4[nH]cc(-c5ccccc5)c34)c(F)c2)c(=O)n(-c2ccc(F)cc2)n1C | – | 16.6 µM (active)
3 | Cc1ccc(NC(=O)[C@H]2CCCN(C(=O)c3c(C)cccc3F)[C@H]2c2ccc(NC3CCCC3)cc2)cc1C(F)(F)F | inactive | –
4 | CC(C)NC(=O)COc1cccc(-c2nc(Nc3ccc4[nH]ncc4c3)c3ccccc3n2)c1 | – | 5.9 µM (active)
5 | Cc1cc(C(=O)Nc2cc(Oc3ccc4nc(NC(=O)C5CC5)cn4n3)ccc2C)n(C)n1 | – | 10.5 µM (active)
6 | CC1(C)CCC2(CC1)N[C@@H](C(=O)N[C@@H]1CC[C@@H](C(N)=O)OC1)[C@H](c1ccnc(Cl)c1F)[C@]21C(=O)Nc2cc(Cl)ccc21 | – | 16 µM (active)
7 | c1cn2cc(-c3ccc4cn[nH]c4c3)nc(Nc3ccc(N4CCOCC4)cc3)c2n1 | – | 11.8 µM (active)
8 | NC(=S)N/N=C/c1ncccc1N | – | 11.8 µM (active)
9 | O=C(NC[C@H](O)CN1CCc2ccccc2C1)c1ccnc(NC2CCC2)c1 | inactive | –
10 | CC(C)C(N)C(=O)OCC(CO)OCn1cnc2c(=O)[nH]c(N)nc21 (stereo not given) | inactive | –
11 | OC(c1ccc(-c2ccc(CN3CCN(Cc4ccncc4)CC3)cc2)c(F)c1)(C(F)(F)F)C(F)(F)F | inactive | –
12 | Cc1cc(O)c(-c2ccc([C@@H](C)CN(C)C)cc2)c2c1[nH]c(=O)c1sccc12 | – | 0.417 µM (active)
13 | Cc1c(NC(=O)c2cc(C(N)=O)nc3cc(F)ccc23)c(C(F)(F)F)nn1Cc1ccc(C(C)(C)C)cc1 | – | 26.3 µM (active)
14 | NC(=O)c1cccc(-c2cc(Nc3ccc(OC(F)(F)F)cc3)ncn2)c1 | – | 20.9 µM (active)
15 | O=C(NO)c1cnc(NC2(c3ccccc3)CC2)nc1 | – | 3.32 µM (active)
16 | C=Cc1cc(O)cc2nc(-c3ccc(O)c(F)c3)oc12 | inactive | –
17 | COc1ncc(Nc2ncc([C@H](C)N3CCN(S(C)(=O)=O)CC3)cc2-c2nc(C)nc(N)n2)cc1F | – | 0.525 µM (active)
18 | COc1ccc(-n2cnc3cc(C(=O)N4CCCCC4)ccc32)cc1 | inactive | –
19 | C[C@@H](C(=O)Nc1ccc(Cl)cc1)C1CCC(c2ccnc3ccc(F)cc23)CC1 (stereo not given in full) | inactive | –
20 | O=C1OC(COc2ccccc2[N+](=O)[O-])CC1Cc1ccccc1 (stereo not given) | inactive | –

Row | Compound | outcome | AC50
21 | CCS(=O)(=O)N1CCN(c2ccc(Nc3ncc(C(N)=O)c(NC4CC4)n3)cc2)CC1 | – | 16.6 µM (active)
22 | CCCCOC(=O)NS(=O)(=O)c1sc(CC(C)C)cc1-c1ccc(Cn2ccnc2)cc1 | inactive | –
23 | CN1C(=O)N[C@H](Cc2c[nH]c3c(Cl)cccc23)C1=O | inactive | –
24 | CN(C)c1cc(NC(=O)CNC(C)(C)C)c(O)c2c1C[C@H]1C[C@H]3[C@H](N(C)C)C(=O)C(C(N)=O)=C(O)[C@]3(O)C(=O)C1=C2O | inactive | –
25 | CCN1C(=O)CNc2ncc(-c3ccc(-c4ncn[nH]4)nc3C)nc21 | – | 4.17 µM (active)
26 | Nc1nccc2c1ncn2[C@@H]1C=C(CO)[C@@H](O)[C@H]1O | inactive | –
27 | COCc1c(-c2ccc(NC(=O)Nc3cc(C(F)(F)F)ccc3F)c(F)c2)c2c(N)ncnn2c1CN1CCOCC1 | – | 0.295 µM (active)
28 | NC(=O)c1cnc(N[C@@H]2CCCC[C@@H]2N)nc1Nc1cccc(-n2nccn2)c1 | – | 7.42 µM (active)
29 | CN[C@@H](C)C(=O)N[C@H](C(=O)N1CCC[C@H]1C(=O)Nc1snnc1-c1ccccc1)C1CCCCC1 | inactive | –
30 | COC1(c2sc3c(N4CCOCC4)nc(-c4cnc(N)nc4)nc3c2C)COC1 | – | 0.661 µM (active)
31 | CC1(C(=O)O)CCC2(C)CCC3(C)C(=CC(=O)C4C5(C)CCC(OC6OC(C(=O)O)C(O)C(O)C6OC6OC(C(=O)O)C(O)C(O)C6O)C(C)(C)C5CCC43C)C2C1 (stereo not given) | inactive | –
32 | CCS(=O)(=O)Nc1ccc(Oc2ccc(F)cc2F)c(-c2cn(C)c(=O)c3[nH]ccc23)c1 | – | 0.105 µM (active)
33 | CCNCCc1ccc(CN(CC)c2cc(OC)ccc2[C@@H]2CCc3cc(O)ccc3C2)cc1 | – | 7.42 µM (active)
34 | CC(C)n1c(=O)cc(N[C@@H](C)c2ccccc2)[nH]c1=O | – | 9.34 µM (active)
35 | c1ccc(CNCc2ccc(CN3CCCNCCNCCCNCC3)cc2)nc1 | inactive | –
36 | Cc1ccc(S(=O)(=O)Nc2cc(C(F)(F)F)ccc2C(=O)Nc2nc(-c3ccccc3)cs2)cc1 | – | 4.17 µM (active)
37 | Cc1ccc(-n2c(C)cc(-c3nnc4n3CCCCC4)c2C)cc1 | – | 14.8 µM (active)
38 | N#Cc1ccc(-c2c(-c3ncn[nH]3)sc(N3CCOCC3)c2C#N)c(F)c1 | – | 5.9 µM (active)
39 | CN(C)N(C)C(=O)[C@@]1(Cc2ccccc2)CCCN(C(=O)[C@@H](Cc2c[nH]c3ccccc23)NC(=O)C(C)(C)N)C1 | inactive | –
40 | O=C(Cc1cccc(OC(F)(F)F)c1)Nc1ccc(CCCCc2nnc(NC(=O)Cc3ccccn3)s2)nn1 | – | 13.2 µM (active)
